Bioassay records: PubChem, National Center for Advancing Translational Sciences (NCATS)
HepG2 tox = qHTS for Inhibitors of TGF-b: Cytotox Counterscreen | AID 588856, 2011 | Potency, µM (top dose mostly 46.1 µM), most hits filed as cytotoxic | 0.76% of 410,000 active | HepG2 CAGA-GFP viability, ATP luminescence, 18 h
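HepG2 CAGA-GFP cells (1000/well, DMEM with 1% FBS) received compound, then TGF-beta at 500 pg/mL final, and were incubated 18 hours at 37 degrees C. Viability was read by CellTiter-Glo luminescence. Media-only wells were set as complete cell-killing and DMSO as no toxicity.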
DT40 TDP1 CPT = qHTS for Inhibitors of human tyrosyl-DNA phosphodiesterase 1 (TDP1): qHTS in cells in presence of CPT; chicken DT40 Tdp1-/-;hTDP1 cells + 20 nM CPT, ATP luminescence, 48 h; Potency, µM (titrated, usually from 46.2 µM), usual class: inhibitors; 12% of 420,000 active; AID 686979, 2013; note: nearly all actives have a fitted effect of over 55% in size
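Cell growth measured by CellTiter-Glo luminescence after a minimum 48 h, 37 C compound exposure with 20 nM CPT in Tdp1-knockout DT40 cells stably expressing hTDP1, seeded 400/well; qHTS titration format.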
ATXN2 expr inh = Primary qHTS for Inhibitors of ATXN expression; 0.72% of 360,000 active; HEK-293 ATXN2-luciferase reporter, luminescence, 24 h; AID 1745845, 2022; Potency, µM (titrated, usually from 57 µM), hits mostly inhibitors; note: nearly all actives have a fitted effect of over 55% in size
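ATXN2-luciferase reporter cells (luciferase flanked by upstream and downstream ATXN2 gene portions) were treated 24 h at 37 °C with compounds at up to 57 uM. SteadyGlo luminescence gave expression; GF-AFC fluorescence gave viability.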
TGFb SMAD3 inh = qHTS for Inhibitors of TGF-b; HepG2 CAGA-GFP TGF-b/SMAD3 reporter, GFP fluorescence, 18 h; TGF-beta stimulated, 500 pg/mL final; Potency, µM (highest dose often 46.1 µM), usual class: inhibitors; 1.2% of 410,000 active; AID 588855, 2011; note: nearly all actives have a fitted effect of over 65% in size
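HEPG2 CAGA-GFP reporter cells (1000/well, DMEM with 1% FBS) received compounds, then recombinant TGF-beta at 500 pg/mL final for 18 hours at 37 degrees C. Per-cell GFP summed per well was normalised to unstimulated and stimulated DMSO controls before curve fitting.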
DT40 TDP1 no CPT = qHTS for Inhibitors of human tyrosyl-DNA phosphodiesterase 1 (TDP1): qHTS in cells in absence of CPT; DT40 Tdp1-/- hTDP1 cells, no CPT, ATP luminescence, 48 h; Potency, µM (titrated, usually from 46.2 µM), hits mostly inhibitors; 15% of 420,000 active; AID 686978, 2013; note: nearly all actives have a fitted effect of over 55% in size
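Seeded 400 DT40-hTDP1 cells/well (vehicle DMSO, no 20 nM CPT); pinned compounds; ≥48 hr at 37 °C; CellTiter-Glo luminescence as viability measure.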
S2 tox = Viability Counterscreen for Primary qHTS for Inhibitors of ATXN expression. 0.49% of 400,000 active. S2 cells (HEK-293 line with an ATXN2-luciferase reporter) viability, CellTiter-Fluor protease fluorescence, 24 h. Potency, µM (top dose mostly 56.7 µM), actives largely listed as cytotoxic. AID 651635, 2014; note: nearly all actives have a fitted effect of over 40% in size
Large screens that a line does not name were inactive. Most compounds without a hit are left out; they make up all but 17% or so of the library. Calls come from the whole dose curve; as a rule, active = well fitted curve in the direction sought with a large enough effect; inconclusive = small, poorly fitted or top-dose-only effect, or another doubt; inactive = no such curve, though single readings can be large; an effect the other way counts as inactive or inconclusive.

COc1ccc([C@H]2N[C@]3(CCCN(Cc4ccccc4)C3=O)[C@H]3C(=O)N(C)C(=O)[C@@H]23)cc1	none
COc1ccc(S(=O)(=O)N2CCN(c3ccccc3OC)CC2)cc1C(=O)N1CCCCC1	DT40 TDP1 CPT inconclusive, DT40 TDP1 no CPT inconclusive
CN=CC1=C(O)c2ccccc2C1=O	none
Fc1cccc(CN2CCc3nc(Nc4ccc5c(c4)OCCO5)ncc3C2)c1F	DT40 TDP1 CPT inconclusive, ATXN2 expr inh inconclusive, TGFb SMAD3 inh inconclusive, DT40 TDP1 no CPT 26µM, S2 tox inconclusive
CN(C(=O)CN1CCN(c2cc(-c3cccc4oc5ccccc5c34)ncn2)CC1)c1ccccc1	DT40 TDP1 CPT inconclusive, DT40 TDP1 no CPT inconclusive
Cc1cc(C)c(C(=O)c2ccc(C(=O)N(C(C)C)C(C)C)cc2)c(C)c1	DT40 TDP1 CPT 16µM, DT40 TDP1 no CPT 18µM
CC(=O)Nc1cc(-c2cccc(CO)c2)cn2c(-c3ccc(C(C)=O)cc3)cnc12	DT40 TDP1 CPT inconclusive, DT40 TDP1 no CPT 20.6µM
CCN(C(=O)C1CCN(S(=O)(=O)c2ccc3c(c2)CCCN3C(=O)C2CCC2)CC1)c1cccc(C)c1	DT40 TDP1 CPT 16µM, DT40 TDP1 no CPT 18µM
O=C(N=C1SC2CS(=O)(=O)CC2N1Cc1ccc(F)cc1)C1CCCO1 (centres undefined)	none
CCc1cccc(C)c1NC(=O)C1CN(S(=O)(=O)c2ccccc2)CCN1S(=O)(=O)c1ccccc1 (centres undefined)	DT40 TDP1 CPT inconclusive, DT40 TDP1 no CPT inconclusive
CCCCN(C(=O)CSc1nn(-c2ccc(F)cc2)c(=S)s1)c1c(N)n(CCCC)c(=O)[nH]c1=O	DT40 TDP1 CPT inconclusive, DT40 TDP1 no CPT 29.1µM
COc1cc2cc(-c3ccc(OC)c(OC)c3C)nc(N)c2cc1OC	DT40 TDP1 CPT 5.17µM, TGFb SMAD3 inh inconclusive, DT40 TDP1 no CPT 5.8µM, S2 tox inconclusive
Cn1c(N)c(C(=O)COC(=O)/C=C/c2ccc(Cl)cc2)c(=O)n(C)c1=O	DT40 TDP1 CPT inconclusive, DT40 TDP1 no CPT inconclusive, S2 tox inconclusive
COc1ccc(CNC(=O)c2cccc(S(=O)(=O)N3CCN(c4ccc(F)cc4)CC3)c2)cc1	DT40 TDP1 CPT inconclusive, DT40 TDP1 no CPT inconclusive
COc1cccc(-c2ccc3ncnc(NCc4cccnc4)c3c2)c1	DT40 TDP1 CPT 12µM, DT40 TDP1 no CPT inconclusive
Cc1cccnc1CCNC(=O)c1ccc(OC2CCN(Cc3ccccn3)CC2)cc1	ATXN2 expr inh inconclusive
O=C(CN1C(=O)COc2ccc(S(=O)(=O)N3CCCC3)cc21)N1CCN(c2cccc(C(F)(F)F)c2)CC1	none (no result: DT40 TDP1 CPT, DT40 TDP1 no CPT)
NC(=O)NC(=O)COC(=O)/C=C/c1cccs1	none (no result: ATXN2 expr inh)
CC(=O)NC(c1ccc(F)c(F)c1)c1nc(-c2ccccc2)cs1 (centres undefined)	DT40 TDP1 CPT inconclusive, DT40 TDP1 no CPT inconclusive
CN1[C@@H](Cc2ccccc2)COc2cc(N3CCSCC3)ccc2S1(=O)=O	DT40 TDP1 CPT inconclusive, DT40 TDP1 no CPT 16.4µM (no result: HepG2 tox, TGFb SMAD3 inh)
CCC(C(=O)OCC(=O)c1ccc2c(c1)NC(=O)CO2)c1ccccc1 (centres undefined)	DT40 TDP1 no CPT 21µM
O=[N+]([O-])c1ccc(OC(F)F)c(/C=N/n2cnnc2)c1	DT40 TDP1 CPT 5.8µM, DT40 TDP1 no CPT 6.5µM
CC(C)CNC(=O)CSc1nc2scc(-c3ccccc3)c2c(=O)[nH]1	TGFb SMAD3 inh inconclusive, S2 tox inconclusive
C#CCOc1ccc(/C=C2/C(=O)ON=C2C)cc1Br	DT40 TDP1 CPT 23µM, DT40 TDP1 no CPT 26µM
COc1ccc(CNC(=O)CC(C)n2nc(C)cc2C)cc1 (centres undefined)	none
CCN1C(=O)[C@H]2[C@@H](c3ccc(-c4cccc(Cl)c4)c(OC)c3)N[C@@](CC(C)C)(C(=O)OC)[C@H]2C1=O	DT40 TDP1 CPT inconclusive, DT40 TDP1 no CPT inconclusive
